Screening results (PubChem BioAssay)
HTT aggregate: qHTS Multiplex Assay to Identify Dual Action Probes in a Cell Model of Huntington: Aggregate Formation (GFP); PC12 HttQ103-GFP aggregates, Acumen cytometry, 40 h; Potency, µM (top dose mostly 46.1 µM), for the others: at the top dose activity change, negative = inhibition, hits mostly inhibitors; hit rate 1.1% among 220,000; further: potency means the concentration at half of the fitted maximal effect; on the % scale 0 is the no-effect control and ±100 the full control effect; nearly all actives have a fitted effect of over 60% in size
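PC12 cells stably carrying ecdysone-inducible HTT exon 1 Q103–GFP were induced with tebufenozide (100 nM final) and treated with library compounds in titration. GFP aggregates in lysates were counted by laser scanning cytometry.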
HTT cytoprotect: qHTS Multiplex Assay to Identify Dual Action Probes in a Cell Model of Huntington: Cytoprotection (ATP). PC12 HTT-Q103 induced, cytoprotection, ATP luminescence, 40 h. Potency, µM (doses to about 56.4 µM), without a hit: cytoprotection (ATP increase), hits mostly activators. hit rate 0.14% among 230,000. AID 1471, 2008; further: potency means the concentration at half of the fitted maximal effect; % of control where 0% means no effect; nearly all actives have a fitted effect of over 45% in size
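Huntington model: PC12 line, ecdysone-inducible HTTQ103 exon1–GFP, tebufenozide 100 nM. Test articles in a dose series. Endpoint luminescence from cellular ATP.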
ERK EGF block: qHTS Assay for Inhibitors of the ERK Signaling Pathway using a Homogeneous Screening Assay; Stimulation with EGF; HEK293-V1b, EGF-stimulated phospho-ERK AlphaScreen; Potency, µM (highest dose often 11.5 µM), for the others: at the highest dose activity change, negative = inhibition, actives largely listed as inhibitors; hit rate 0.41% among 130,000;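 further: potency means the concentration at half of the fitted maximal effect; plate controls were stimulated vehicle wells for no effect and unstimulated vehicle basal for full effect; nearly all actives have a fitted effect of over 55% in size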
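Phospho-ERK1/2 measured by AlphaScreen (SureFire) after 5 min 25 nM EGF stimulation of V1b-expressing HEK293 cells preincubated 30 min at 37C with titrated compounds; data scaled to DMSO and EGF controls, Hill-fitted AC50.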
ERK pERK EGF: Confirmation Concentration-Response Assay for Inhibitors of the ERK Signaling Pathway using a Homogeneous Screening Assay; Stimulation with EGF | shares compounds with ERK EGF block | HEK293 EGF-stimulated ERK phosphorylation, AlphaScreen | Potency, µM (top dose mostly 57.5 µM), inactives show at the highest dose activity change, negative = inhibition, most hits filed as inhibitors | hit rate 60% among 60 | AID 1725, 2009
c-Raf inh: Assay for Inhibitors of the ERK Signaling Pathway using a Homogeneous Screening Assay: c-Raf Inhibition; shares compounds with ERK EGF block; c-Raf kinase inhibition, homogeneous biochemical assay; activity change, negative = inhibition, % at 76.9 µM; 70 tested, under 10 active
MEK1 kinase inh: Assay for Inhibitors of the ERK Signaling Pathway using a Homogeneous Screening Assay: MEK Inhibition; shares compounds with ERK EGF block; homogeneous MEK kinase activity assay, ERK pathway; Potency, µM (series often up to 76.9 µM), for the others: at the highest dose activity change, negative = inhibition, actives largely listed as inhibitors; 70 tested, under 10 active; AID 1732, 2009
Target sequence (Q02750 whole entry, looked up): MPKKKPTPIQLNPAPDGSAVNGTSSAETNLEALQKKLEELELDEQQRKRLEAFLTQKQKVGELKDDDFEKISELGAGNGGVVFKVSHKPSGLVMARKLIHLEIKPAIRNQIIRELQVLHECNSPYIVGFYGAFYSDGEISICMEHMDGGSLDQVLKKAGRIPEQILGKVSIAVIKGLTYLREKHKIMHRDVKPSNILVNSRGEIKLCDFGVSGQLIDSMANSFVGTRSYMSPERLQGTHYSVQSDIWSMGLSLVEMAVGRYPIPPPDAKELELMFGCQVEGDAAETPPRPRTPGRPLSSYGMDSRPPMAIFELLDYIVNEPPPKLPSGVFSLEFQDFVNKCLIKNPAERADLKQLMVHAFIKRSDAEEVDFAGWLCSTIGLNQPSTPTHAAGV
An asterisk follows results filed as active; ? = inconclusive; . = no result shown; [ ] = another dose, or the depositor's remark. Only some compounds are listed: those with a hit (about 1.4% of all), similar ones and a draw of the others. The call rests on the fitted dose curve; in most records, active means well fitted curve in the direction sought with a large enough effect; inconclusive means small, poorly fitted or top-dose-only effect, or another doubt; inactive means no such curve, though single readings can be large; an effect the other way counts as inactive or inconclusive.

SMILES	HTT aggregate	HTT cytoprotect	ERK EGF block	ERK pERK EGF	c-Raf inh	MEK1 kinase inh
CCn1cc(C(=O)O)c(=O)c2cc(F)c(N3CCNC(C)C3)c(F)c21 (configuration not stated)	.	-49%	14%	.	.	.
Cc1cccc(CNc2ncnc3ccc(-c4cccc(NS(C)(=O)=O)c4)cc23)c1	.	-57%	6.3µM*	11µM*	?	1%
CCC/C=C(\CCC)C(NS(=O)(=O)c1ccc(Cl)cc1)c1ccccc1 (configuration not stated)	.	13%	-14%	.	.	.
COc1cccc(CS(=O)(=O)c2nnnn2CC(C)C)c1	.	?	-12%	.	.	.
COc1ccccc1N1CCN(/N=C/C=C\c2ccco2)CC1	17%	-34%	.	.	.	.
CCCc1ccc(S(=O)(=O)NCCc2ccncc2)cc1	?	-5%	.	.	.	.
COc1ccc(-c2nc3cnc(N(C)C)nc3n(CCc3ccccc3)c2=O)cc1	.	?	?	?	1	-4%
CCCCCCC1=Cc2cc(OC)c(OC)cc2C(C(C(C)=O)C(=O)OC)O1 (configuration not stated)	.	-37%[10 µM]	.	.	.	.
Cc1ccc(Nc2ncnc3sc(C)c(C)c23)cc1	?	-4%[10 µM]	8.9µM*	11µM*	?	-18%
CCOc1cc(/C=C\c2[nH]c(=O)[nH]c(=O)c2[N+](=O)[O-])ccc1OC(C)CC (configuration not stated)	?	2.5µM*	.	.	.	.
O=[N+]([O-])c1ccccc1N/N=C/c1ccc2c(c1)OCO2	?	-118%	?	?	-10	-1%
COc1ccc(OC)c(-n2c(-c3ccccc3)n[nH]c2=S)c1	19%	-24%	.	.	.	.
O=c1[nH]cnc2nc(-c3ccccc3)c(-c3ccccc3)nc12	14µM*	-4%[10 µM]	4%	.	.	.
CCC(=O)OCCNc1cc(SCCC(=O)OC)c2nonc2c1[N+](=O)[O-]	?	2%[10 µM]	0%	.	.	.
COC(=O)NC(CC(C)=O)c1cccs1 (configuration not stated)	.	8%[10 µM]	.	.	.	.
Oc1ccccc1-n1c(-c2ccccc2)ccc1-c1ccccc1	10%[9.22 µM]	20%[10 µM]	?	.	.	.
CCn1c(CNc2ccc(C(=O)O)cc2)nc2ccccc21	-10%	-17%	.	.	.	.
CCN1C(=O)/C(=C\C=C2/C=CC=CN2CC)SC1=S	30%	.	25µM*	.	.	.
